The source of these data is PubChem BioAssay (NCI).

The panel holds about 83,000 compounds, 20% with a hit somewhere; the sample as a whole holds those more often.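 Percent growth is the endpoint: 0 to 100 indicates growth inhibition (40 means 60% inhibition), 0 means no net growth, and negative values indicate cell death.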 Values without a mark were called inactive. Activity calls are given as the source filed them. The calls were made as follows: active = growth percent below 10; inactive = the rest.

Some test systems named below: SK-MEL-2 melanoma; EKVX NSCLC; SN12C renal; UO-31 renal; TK-10 renal; ACHN renal; CAKI-1 renal; A498 renal; MOLT-4 leukemia; SR leukemia; RPMI-8226 leukemia; OVCAR-8 ovarian; OVCAR-5 ovarian; OVCAR-4 ovarian; SK-OV-3 ovarian; IGROV1 ovarian; OVCAR-3 ovarian; HS 578T breast; NCI/ADR-RES ovarian.
Common to all, as to assay: NCI-60 one-dose screen, 48 h (100 = growth as untreated, 0 = no growth, -100 = all killed)
Holding throughout (conditions): 10 µM unless noted

Regarding `CC1(C)OC2C(CO[Si](C)(C)C(C)(C)C)OC(n3c(I)c(C#C[Si](C)(C)C)c(=O)[nH]c3=O)C2O1` (configuration not stated), the growth is 82.1% with SK-MEL-2 melanoma; 109% with EKVX NSCLC; 85.7% in the assay on SN12C renal; 86.6% in the assay on UO-31 renal; 109% with TK-10 renal; 107% in the assay on ACHN renal. Moreover, the growth in the assay with CAKI-1 renal was -8.73% (active); in the assay on A498 renal, 102%; in the assay on MOLT-4 leukemia, 13.4%; with SR leukemia, 63.6%; with RPMI-8226 leukemia it was -12.2% (active); in the assay on OVCAR-8 ovarian it was 88.6%. Further, the growth in the assay on OVCAR-5 ovarian is 92.6%; in the assay with OVCAR-4 ovarian, -68.4% (active); in the assay on SK-OV-3 ovarian, 111%; with IGROV1 ovarian, 96.7%; with OVCAR-3 ovarian, -41.1% (active); in the assay on HS 578T breast, 3.19% (active). Moreover, the growth in the assay with NCI/ADR-RES ovarian was 82.7%.
For `COc1ccc2[nH]c(O)c(/C=c3/cc4c(c(-c5cc(OC)c(OC)c(OC)c5)n3)=Nc3ccccc3-4)c2c1`, the growth in the assay on SK-MEL-2 melanoma was 83%; in the assay with EKVX NSCLC, 81.3%; in the assay on SN12C renal it was 80.6%; in the assay on UO-31 renal, 51.5%; in the assay with TK-10 renal, 98%; with ACHN renal it was 72%. The growth is 71.6% in the assay with CAKI-1 renal; 43.3% with A498 renal; 23.5% in the assay on MOLT-4 leukemia; 10.4% in the assay with SR leukemia; 1.39% (active) in the assay with RPMI-8226 leukemia; 42% in the assay with OVCAR-8 ovarian. Besides, the growth is 116% in the assay with OVCAR-5 ovarian; 64.8% in the assay on OVCAR-4 ovarian; 113% in the assay on SK-OV-3 ovarian; 85.8% in the assay with IGROV1 ovarian; 74.5% in the assay with OVCAR-3 ovarian; 73.9% in the assay on HS 578T breast. Moreover, the growth in the assay with NCI/ADR-RES ovarian was 39.4%.
Take `CC(=O)[C@@H]1CC[C@]2(COS(=O)(=O)c3ccc(C)cc3)CC[C@]3(C)[C@H](CC[C@@H]4[C@@]5(C)CCCNC(C)(C)[C@@H]5CC[C@]43C)[C@@H]12`: the growth with SK-MEL-2 melanoma is 105%; with EKVX NSCLC, 94%; in the assay with SN12C renal, 78%; in the assay on UO-31 renal, 66.3%; in the assay with TK-10 renal, 106%; in the assay on ACHN renal it was 87.1%. Further, the growth with CAKI-1 renal was 82.7%; in the assay with A498 renal it was 85.9%; with MOLT-4 leukemia, 21.9%; in the assay on SR leukemia, -24.6% (active); in the assay on RPMI-8226 leukemia, 46.4%; in the assay with OVCAR-8 ovarian, 84%. Moreover, the growth in the assay on OVCAR-5 ovarian was 81%; in the assay on OVCAR-4 ovarian, 60.6%; in the assay with SK-OV-3 ovarian it was 91.1%; in the assay on IGROV1 ovarian, 58.2%; in the assay on OVCAR-3 ovarian it was 88.1%; with HS 578T breast it was 81.7%. For the same compound, in the assay on NCI/ADR-RES ovarian, the growth is 78.8%.
Take `COc1ccc(-c2csc(C3=C(O)CN(CCCN4CCCC4=O)C3=N)n2)cc1OC`: the growth with SK-MEL-2 melanoma was 99.2%; with EKVX NSCLC, 97.5%; in the assay on SN12C renal, 105%; in the assay with UO-31 renal, 83.8%; in the assay with TK-10 renal it was 127%; in the assay on ACHN renal it was 103%. For the same compound, the growth was 103% with CAKI-1 renal; 100% in the assay on A498 renal; 81% in the assay with MOLT-4 leukemia; 77.1% with SR leukemia; 85.5% with RPMI-8226 leukemia; 94.6% with OVCAR-8 ovarian. In addition, the growth is 94.2% in the assay with OVCAR-5 ovarian; 116% in the assay on OVCAR-4 ovarian; 109% with SK-OV-3 ovarian; 63.9% with IGROV1 ovarian; 99.4% in the assay on OVCAR-3 ovarian; 92.9% with HS 578T breast. Also, the growth with NCI/ADR-RES ovarian was 100%.
On to `CNC(=O)NCC1OC(n2cnc3c(NC(=O)Nc4ccccc4)ncnc32)C(O[Si](C)(C)C(C)(C)C)C1CC(=O)N(C)OC` (configuration not stated), for which the growth in the assay on SK-MEL-2 melanoma is -4.44% (active); in the assay with EKVX NSCLC, 21.4%; in the assay with SN12C renal, 16.8%; with UO-31 renal it was -6.83% (active); with TK-10 renal it was 7.05% (active); in the assay with ACHN renal, 11.4%. Besides, the growth in the assay on CAKI-1 renal was 43%; in the assay with A498 renal, 45.6%; in the assay with MOLT-4 leukemia, -11.7% (active); in the assay with SR leukemia, -56% (active); with RPMI-8226 leukemia, -75.4% (active); in the assay with OVCAR-8 ovarian it was 20.4%. Besides, the growth is 44.1% with OVCAR-5 ovarian; 19% with OVCAR-4 ovarian; 40.7% in the assay with SK-OV-3 ovarian; -36.6% (active) in the assay on IGROV1 ovarian; 7.61% (active) with OVCAR-3 ovarian; 3.64% (active) with HS 578T breast. For the same compound, the growth in the assay with NCI/ADR-RES ovarian is 54.4%.
For `CCOc1ccccc1-c1cc(-c2cccs2)c(C#N)c(=O)[nH]1`, the growth in the assay with SK-MEL-2 melanoma was 98.4%; in the assay with EKVX NSCLC, 97.5%; in the assay with SN12C renal, 83.3%; in the assay with UO-31 renal, 68.8%; in the assay with TK-10 renal it was 110%; in the assay on ACHN renal, 95.6%. Besides, the growth was 76.1% with CAKI-1 renal; 70.2% in the assay with A498 renal; 92.9% in the assay on MOLT-4 leukemia; 77.4% in the assay with SR leukemia; 91.2% in the assay with RPMI-8226 leukemia; 95% with OVCAR-8 ovarian. The growth in the assay with OVCAR-5 ovarian is 94.6%; in the assay with OVCAR-4 ovarian, 39.2%; in the assay with SK-OV-3 ovarian it was 98.7%; in the assay on IGROV1 ovarian it was 66.7%; in the assay on OVCAR-3 ovarian, 99.7%; with HS 578T breast, 76.6%. For the same compound, the growth with NCI/ADR-RES ovarian is 76.7%.
For the compound `CCOC(=O)c1c2ncccc2n2c(=O)n(-c3ccccc3C)nnc12`, the growth was 107% in the assay with SK-MEL-2 melanoma; 74% with EKVX NSCLC; 105% in the assay on SN12C renal; 73.4% in the assay with UO-31 renal; 146% with TK-10 renal; 92.2% in the assay with ACHN renal. In addition, the growth in the assay on CAKI-1 renal was 91.7%; with A498 renal, 127%; in the assay with MOLT-4 leukemia, 61.2%; in the assay with SR leukemia, 60.4%; in the assay with RPMI-8226 leukemia it was 158%; with OVCAR-8 ovarian it was 99.1%. The growth in the assay with OVCAR-5 ovarian was 101%; in the assay with OVCAR-4 ovarian it was 90.2%; in the assay on SK-OV-3 ovarian, 80.7%; with IGROV1 ovarian it was 63.9%; with OVCAR-3 ovarian, 135%; in the assay with HS 578T breast, 112%. The growth with NCI/ADR-RES ovarian is 93.3%.
As to `Cc1ccc2nc(NC(=O)CSc3nc(Nc4ccc([N+](=O)[O-])cc4)c(C#N)c(-c4ccccc4)n3)sc2c1`, the growth is 104% in the assay on SK-MEL-2 melanoma; 91.1% in the assay on EKVX NSCLC; 97.9% with SN12C renal; 78.8% with UO-31 renal; 101% in the assay with TK-10 renal; 90.7% in the assay with ACHN renal. The growth was 87.9% in the assay with CAKI-1 renal; 116% with A498 renal; 97.8% with MOLT-4 leukemia; 47.6% in the assay with SR leukemia; 80% in the assay with RPMI-8226 leukemia; 91.5% with OVCAR-8 ovarian. Moreover, the growth is 87.5% in the assay on OVCAR-5 ovarian; 88.4% with OVCAR-4 ovarian; 98.3% with SK-OV-3 ovarian; 76.1% with IGROV1 ovarian; 102% in the assay on OVCAR-3 ovarian; 85% in the assay on HS 578T breast. Further, the growth in the assay with NCI/ADR-RES ovarian is 95%.
